# About 5,100 (32%) of roughly 16,000 compounds were called active. About 25% were inconclusive and are not listed. Calls follow the shape of the dose curve; as a rule, active = well fitted curve in the direction sought with a large enough effect; inconclusive = small, poorly fitted or top-dose-only effect, or effect the other way; inactive = no such curve, though single readings can be large or run the other way. The list shows a part of the results.
# Biological target: Cytochrome P450 3A4 (Homo sapiens) (UniProt P08684)
# Sequence (P08684 whole entry, looked up): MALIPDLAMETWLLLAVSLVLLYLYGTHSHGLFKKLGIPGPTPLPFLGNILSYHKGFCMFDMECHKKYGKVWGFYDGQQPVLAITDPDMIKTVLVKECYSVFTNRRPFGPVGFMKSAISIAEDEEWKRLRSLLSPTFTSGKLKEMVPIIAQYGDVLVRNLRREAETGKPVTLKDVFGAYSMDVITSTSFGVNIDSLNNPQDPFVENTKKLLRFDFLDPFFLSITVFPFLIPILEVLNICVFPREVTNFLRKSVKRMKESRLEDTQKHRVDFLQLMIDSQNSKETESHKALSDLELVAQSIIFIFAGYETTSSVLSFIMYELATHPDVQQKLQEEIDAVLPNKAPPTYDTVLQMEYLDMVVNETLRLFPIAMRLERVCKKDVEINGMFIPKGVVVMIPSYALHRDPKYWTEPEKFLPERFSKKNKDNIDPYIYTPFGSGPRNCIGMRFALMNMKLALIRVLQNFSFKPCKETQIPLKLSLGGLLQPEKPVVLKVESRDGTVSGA
# Assay: Cytochrome panel assay with activity outcomes
# Settings: recombinant CYP, pro-luciferin dealkylation, luminescence, p450-cyp3a4; series mostly up to 57.1 µM; activity, negative = inhibition: at the top concentration
# % is scaled to controls: 0 for no effect and ±100 for the full control effect.
Compound,AC50,"activity, negative = inhibition"
CN(Cc1cccc2ccccc12)Cc1cccc2ccccc12,–,-53.9% [at 11.4 µM] (inactive)
C[C@@]12CCC(=O)C=C1CC[C@@H]1[C@@H]2[C@H](O)C[C@]2(C)[C@@H]1CC[C@]2(O)C(=O)COC(=O)CCC(=O)O,–,-3.21% (inactive)
CCCn1c(=O)c2[nH]c(C3CCCC3)nc2n(CCC)c1=O,–,-26.8% (inactive)
CC(NC(=O)c1ccc(Cn2cc([N+](=O)[O-])cn2)o1)c1ccccc1 (stereo not given),25.1 µM (active),–
Cc1ccc(NC(=O)/C(=C/c2cccc([N+](=O)[O-])c2)NC(=O)C2CCCCC2)c(C)c1,1 µM (active),–
COc1ccc(C(=O)NC(=S)NC(C)C)cc1Br,–,-28.4% (inactive)
CCCC(=O)Nc1c(C)n[nH]c1C,–,-12.2% (inactive)
O=c1[nH]c(=O)n([C@@H]2C[C@H](O)[C@H](CO)O2)cc1I,–,-0.987% [at 25.6 µM] (inactive)
Cn1c(-c2sc(=S)n(-c3ccccc3)c2N)nc2ccccc21,4.47 µM (active),–
CN(C)CCCNC(=O)CCc1nc2ccccc2c(=O)[nH]1,–,-18.4% (inactive)
CO[C@]1(NC(=O)[C@H](C(=O)O)c2ccc(O)cc2)C(=O)N2C(C(=O)O)=C(CSc3nnnn3C)CO[C@H]21,–,5.89% [at 25.6 µM] (inactive)
CCOC(=O)c1cc2c(C(F)(F)F)cc(-c3ccccc3)nc2o1,–,-1.96% [at 2.29 µM] (inactive)
COc1ccc2[nH]cc(CCNc3ncnc4ccc(-c5ccc(C(=O)N(C)C)cc5)cc34)c2c1,2.51 µM (active),–
COc1ccc(S(=O)(=O)N(CCc2ccccc2)CC(=O)N2CCOCC2)cc1,7.08 µM (active),–
CC(=O)N1CCC2(CC1)CN(c1ccncc1)C2,–,-1.4% (inactive)
O=S(=O)(Nc1nc(-c2sccc2Cl)cs1)c1cc(Cl)ccc1Cl,7.94 µM (active),–
Cn1cnc([N+](=O)[O-])c1Sc1nc(N)nc2c1ncn2Cc1ccccc1,–,-11.4% [at 11.4 µM] (inactive)
COCCCNCC(=O)c1c(N)n(Cc2ccccc2)c(=O)n(C)c1=O,–,-9.63% [at 2.29 µM] (inactive)
COc1cccc([C@@H]2Oc3ccc(OC)cc3/C(=N/OC[C@@H](C)[C@H](OCc3ccccc3)C(C)C)[C@@H]2O)c1,3.16 µM (active),–
CC(C)(C)NC(=O)CSc1nnc(Cc2ccc3c(c2)OCO3)n1C1CCCCC1,0.447 µM (active),–
CN1CCN(C(=O)c2ccc(-n3cccc3)cc2)CC1,–,-11.5% (inactive)
COc1cc2c3cc1Oc1cc(ccc1O)C[C@@H]1c4c(cc(OC)c(O)c4Oc4ccc(cc4)C[C@H]3[N+](C)(C)CC2)CC[N+]1(C)C,–,0.655% [at 11.4 µM] (inactive)
COCCn1c(=O)c(CCc2ccccc2)nc2cnc(Oc3cccc(Cl)c3)nc21,0.794 µM (active),–
COCCNC(=O)COC(=O)/C=C/c1cnc2ccccc2n1,–,-3.34% [at 2.29 µM] (inactive)

Compound,AC50,"activity, negative = inhibition"
Cc1nn(Cc2c(F)c(F)c(F)c(F)c2F)c(C)c1NC(=O)c1cccc(COc2ccc(Cl)cc2)c1,–,-20.6% [at 2.29 µM] (inactive)
CN(C)c1ccc(-c2cncnc2N(C)Cc2ccco2)cc1,0.631 µM (active),–
CN(Cc1ccco1)C(=O)C1CCC(=O)N1Cc1ccc(F)cc1 (stereo not given),–,-13.7% (inactive)
CCOC(=O)c1c(C)oc2c1cc(O)c1ccccc12,14.1 µM (active),–
c1ncc(-c2ccoc2)c(NC2CC2)n1,7.94 µM (active),–
O=C(OC(C(=O)NC1CCCC1)c1ccncc1)C1=Cc2ccccc2OC1 (stereo not given),3.98 µM (active),–
CN1C(=O)/C(=N\OC(=O)c2cccc3ccccc23)c2ccccc21,28.2 µM (active),–
COc1ccc(-c2nc3cnc(N4CCOCC4)nc3n(Cc3cccs3)c2=O)cc1,–,9.4% (inactive)
Cc1nc2cccc([N+](=O)[O-])c2n1CCCN(C)C,–,-0.756% [at 11.4 µM] (inactive)
CN(C)c1ncc2nc(-c3ccc(Cl)cc3)c(=O)n(C)c2n1,–,5.8% (inactive)
O=C(Oc1ccccc1)N1CCC2(CCCN(c3ncccn3)C2)CC1,–,-28.9% (inactive)
O=C1C[C@H]2C(=O)[C@@H]1[C@@H](C(=O)O)[C@H]2C(=O)O,–,-3.12% [at 11.4 µM] (inactive)
Cc1ccc(NC(=O)C(=O)NCc2ccc(/C=C(/C#N)C(=O)NCc3cccnc3)o2)cc1,1.41 µM (active),–
CC(C)OC(=O)c1cccc(C(=O)Oc2ccc(Br)cc2)n1,–,3% (inactive)
CCn1c(SCC(=O)Nc2sc3c(c2C(N)=O)CCC(C)C3)nnc1-c1ccco1 (stereo not given),7.08 µM (active),–
Cn1c(/C(C#N)=C(\O)c2ccc(S(=O)(=O)N3CCCCC3)cc2)nc2ccccc21,14.1 µM (active),–
O=C(CSCc1ccccc1)Nc1ccc(S(=O)(=O)N2CCOCC2)cc1,–,-15.3% [at 11.4 µM] (inactive)
Cc1ccccc1-c1nc(CS(=O)CC(=O)NCCN2CCN(Cc3ccccc3)CC2)c(C)o1 (stereo not given),7.08 µM (active),–
O=[N+]([O-])c1ccccc1N=Nc1c(O)[nH]c2ccc(S(=O)(=O)O)cc12,–,-6.01% [at 11.4 µM] (inactive)
COC(=O)c1cc(NS(=O)(=O)c2ccc(N3CCCCC3)c([N+](=O)[O-])c2)cc(C(=O)OC)c1,2 µM (active),–
CCCC(=O)Nc1nnc(CCN2CCCCC2)s1,–,1.59% (inactive)
Brc1ccc(-c2nnc(-c3cccc(Br)c3)o2)cc1,–,16.1% (inactive)
CC(C)NC(=O)c1ccc2c(=O)n(Cc3ccco3)c(=S)[nH]c2c1,–,-26% (inactive)
COc1cc(-c2nnc(SCC3(c4ccc(Br)cc4)OCCO3)o2)cc(OC)c1OC,12.6 µM (active),–

Compound,AC50,"activity, negative = inhibition"
Fc1ccc(-c2ccnc3nc(N4CCOCC4)nn23)cc1,–,-27.2% (inactive)
Oc1ccccc1C1Nc2cccc3cccc(c23)N1,–,21.6% (inactive)
COCCn1c(=S)[nH]c2cc(C(=O)NC(C)C)ccc2c1=O,–,13.9% (inactive)
COc1ccc(Oc2ncc3nc(-c4cn(C)c5ccccc45)c(=O)n(C4CC4)c3n2)cc1,12.6 µM (active),–
O=C(O)Cc1ccc2c(c1)N(S(=O)(=O)c1cccc(C(F)(F)F)c1)CC(C(=O)O)O2 (stereo not given),–,-7.46% [at 2.29 µM] (inactive)
COc1ccc(NC(=O)C(F)(F)F)cc1OC,–,1.85% (inactive)
Cc1nc2nc(-c3ccc(Cl)cc3)nn2c(C)c1Cl,–,24.5% (inactive)
O=C(c1ccco1)N1CCC[C@@]2(CCN(c3ccccc3)C2)C1,12.6 µM (active),–
CCn1c(CNC(=O)COc2ccc(C(C)C)cc2)nnc1SCC(=O)Nc1cc(F)ccc1C,10 µM (active),–
COC(=O)c1ccc(C2C(Oc3ccccc3)C(=O)N2CCc2ccc(OC)c(OC)c2)cc1 (stereo not given),2.82 µM (active),–
O=C(CCCCCn1c(=S)[nH]c2cc3c(cc2c1=O)OCO3)N1CCN(C2CCCCC2)CC1,1.12 µM (active),–
CO[C@@H]1COC(=O)[C@H](COCc2ccccc2)NC(=O)C/C=C\[C@@H](C)[C@H](OC)COC(=O)[C@H](COCc2ccccc2)NC(=O)C/C=C\[C@H]1C,–,-6.81% [at 11.4 µM] (inactive)
COC(=O)c1nc(NC(=O)c2ccccc2)n[nH]1,–,-13.8% (inactive)
Cc1cc(C)nc(Nc2n[nH]c(-c3cccc4ccccc34)n2)n1,14.1 µM (active),–
CCc1n[nH]c(=S)n1/N=C/c1ccc2c(c1)OCO2,14.1 µM (active),–
Cc1nc2ccc(S(=O)(=O)NC(CC(C)C)C(=O)O)cc2s1 (stereo not given),–,-3.56% [at 2.29 µM] (inactive)
COc1cccc(-c2cncnc2NCc2cccs2)c1,1.58 µM (active),–
O=C(c1ccco1)N1CCC2(CCCN(C(c3ccccc3)c3ccccc3)C2)CC1,12.6 µM (active),–
CC1CCN(CCCn2c(=S)[nH]c3ccc(N4CCOCC4)cc3c2=O)CC1,–,-10.7% (inactive)
COC(=O)c1cccc(C(=O)Nc2ccc(C)cc2)n1,12.6 µM (active),–
C[C@H](CN(C)C)C(=O)c1ccccc1C(=O)O,–,-12.4% [at 11.4 µM] (inactive)
Cc1ccc(N(CCC#N)C(=O)CSc2ccc3c(c2)OCCO3)cc1,15.8 µM (active),–
Cc1c(Br)cc(C(=O)NC2CCCCC2)c(C)c1C,–,-5.25% [at 2.29 µM] (inactive)
O=C(c1cc(C(F)(F)F)cc(C(F)(F)F)c1)N1CCC[C@@]2(CCN(c3ncccn3)C2)C1,10 µM (active),–

Compound,AC50,"activity, negative = inhibition"
O=C(c1cc(C(F)(F)F)cc(C(F)(F)F)c1)N1CCC[C@@]2(CCN(c3ccccn3)C2)C1,3.98 µM (active),–
CC1(C)N=C(N)N=C(N)N1CCCCc1ccccc1,–,-18.8% [at 11.4 µM] (inactive)
COc1nnc(OC)c2ccccc12,–,3.31% (inactive)
COc1ccc(CNn2c(C)nc3ccccc3c2=O)cc1,3.98 µM (active),–
Cc1ccc(S(N)(=O)=O)cc1NC(=O)/C=C/c1cccs1,–,-17.8% (inactive)
CO[C@@H]1COC(=O)C/C=C\[C@H](C)[C@H](OC)COC(=O)[C@H]2CCCN2C(=O)C/C=C\[C@H]1C,–,-14.8% [at 11.4 µM] (inactive)
O=C(O)Cc1ccc(NC(=O)C2CCCCC2C(=O)O)cc1 (stereo not given),–,-1.35% (inactive)
COC(=O)c1cnn(C(=O)c2ccccc2Br)c1N,–,9.7% (inactive)
O=C(c1ccncc1)N1CCC2(CC1)CN(c1cccc(-c3ccccc3)c1)C2,7.94 µM (active),–
Oc1cc(O)c2c(c1)O[C@H](c1ccc(O)c(O)c1)[C@@H](O)[C@@H]2c1c(O)cc(O)c2c1O[C@@H](c1ccc(O)c(O)c1)[C@H](O)C2,–,-13.1% [at 11.4 µM] (inactive)
COC(=O)/C(=C\C(=O)c1ccccc1)Nc1cccc(C(F)(F)F)c1,–,-25.3% (inactive)
Oc1c(CN2CCCCC2)cc(Br)c2cccnc12,inactive,–
CC(C)c1ccc2nc3sc(C(=O)N4CCc5ccccc5C4)c(N)c3cc2c1,–,6.07% [at 2.29 µM] (inactive)
O=C(c1ccccc1)c1c[nH]c(C(=O)NCc2cccnc2)c1,4.47 µM (active),–
COCCN1C(=O)c2ccccc2C(C(=O)Nc2ccc3c(c2)OCCO3)C1c1ccc(F)cc1 (stereo not given),–,-22.8% [at 2.29 µM] (inactive)
COc1cc(Br)cc2cc(C(=O)NCC3CCCO3)c(=O)oc12 (stereo not given),–,-9.38% (inactive)
O=C(NNC(=O)c1ccccc1-n1cccc1)c1ccccc1,–,-20.3% (inactive)
c1ccc2cc(-c3cc(-c4cc(-c5ccc6ccccc6c5)on4)no3)ccc2c1,–,-8% [at 11.4 µM] (inactive)
C=CC[C@@H]1C=C[C@@H](O/N=C(/C)CCC(=O)OC[C@@H]2O[C@H](C#Cc3ccccc3)C=C[C@@H]2Oc2ccc(C)cc2)[C@@H](CO)O1,5.01 µM (active),–
Cc1cccc(CSCCNC(=O)c2ccc(N(C)S(=O)(=O)c3ccccc3)cc2)c1,3.98 µM (active),–
O=C(NCC1CCCO1)C1CCC(=O)N1CCc1ccccc1 (stereo not given),–,-13.8% (inactive)
COCCCNC(=O)/C=C/c1cccc(Cl)c1,–,-20.5% (inactive)
Cc1noc(C)c1-c1cncnc1NCCN1CCOCC1,6.31 µM (active),–

# Reference: PubChem BioAssay AID1851 (National Center for Advancing Translational Sciences (NCATS), 2009)
